Results published in PubChem BioAssay (EPA / NIEHS).
Inconclusive results are not listed. Active and inactive are the calls of the source. How the source made its calls, unless noted: active means hit-call score of the fitted dose curve at least 0.9, where 1 is the maximum; inactive means score below 0.9.

Key:
[1] = biological target: Nuclear respiratory factor 1 (Homo sapiens) (UniProt Q16656); test: ATG_NRF1_CIS: Attagene CIS-FACTORIAL HepG2 Assay for human Nuclear Respiratory Factor 1 (NRF1) Orphan Gene (AID 2282987); conditions: HepG2 NRF1 cis-element reporter, Attagene multiplex; actives raise or lower the signal
Outline: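 Reporter mRNA induction or loss in HepG2 cells after 24 h dosing; cis-regulated reporter constructs report endogenous transcription-factor activity. Quantified by RT-PCR/capillary electrophoresis fluorescence, DMSO-referenced.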

[2] = biological target: Myc proto-oncogene protein (Homo sapiens) (UniProt P01106); test: ATG_Myc_CIS: Attagene CIS-FACTORIAL HepG2 Assay for human Myelocytomatosis (Myc) Proto-Oncogene Transcription Factor (AID 2282990); conditions: HepG2, Attagene cis-reporter transcription factor activity; actives raise or lower the signal
Outline: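 Transiently transfected HepG2 cells bearing cis-promoter reporter units for endogenous transcription factors; 24 h exposure. Reporter mRNA measured by RT-PCR, 6-FAM primer extension, HpaI cut and capillary electrophoresis; bidirectional fit relative to DMSO.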

[3] = ATG_NF_kB_CIS: Attagene CIS-FACTORIAL HepG2 Assay for human Nuclear Factor Kappa B (NF-kB) (AID 2282991); conditions: HepG2 Attagene cis-factorial NF-kB reporter mRNA; actives raise or lower the signal
Outline: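 DMSO served as negative control and baseline for bidirectional curve fitting. Transiently transfected HepG2 cells were dosed for 24 h, then reporter transcripts were measured by RT-PCR with capillary electrophoresis detection.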

[4] = ATG_NRF2_ARE_CIS: Attagene CIS-FACTORIAL HepG2 Assay for human Nuclear Factor Erythroid 2 Related Factor 2 (NFR2) response to Antioxidant Response Elements (ARE) (AID 2282992); conditions: HepG2 Attagene ARE/NRF2 reporter, transcription factor activity; actives raise or lower the signal;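 on AC50: reporter mRNA level measured by RT-PCR and capillary electrophoresis fluorescence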
Outline: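 Multiplexed reporter mRNA profiling in HepG2 after a 24 h chemical exposure. Curves fitted in both directions relative to DMSO negative control.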

[5] = ATG_Oct_MLP_CIS: Attagene CIS-FACTORIAL HepG2 Assay for human Octamer-Binding Transcription Factor (Oct) (AID 2282993); conditions: HepG2 Attagene cis-factorial Oct reporter, mRNA; actives raise or lower the signal
Outline: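 Read-out: reporter mRNA via RT-PCR plus capillary electrophoresis of 6-FAM-labelled fragments. Transiently transfected HepG2, 24 h exposure, endogenous TF activity on cis elements. Gain or loss of signal fitted relative to DMSO.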

[6] = biological target: Cellular tumor antigen p53 (Homo sapiens) (UniProt P04637); test: ATG_p53_CIS: Attagene CIS-FACTORIAL HepG2 Assay for human p53 Transcription Factor (AID 2282994); conditions: HepG2 p53 cis-element reporter, Attagene mRNA; actives raise or lower the signal
Outline: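 Multiplexed reporter mRNA assay in human HepG2 liver cells; cis-regulated units report endogenous factor activity. Values come from bidirectional curve fitting against DMSO negative control after 24 h treatment.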

[7] = BSK_3C_uPAR: BioMAP Diversity Plus: 3C Assay for Urokinase-type plasminogen activator receptor (uPAR) Biomarker Activity (AID 2282998); conditions: BioMAP 3C HUVEC, uPAR biomarker ELISA; actives raise or lower the signal
Outline: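 HUVEC primary cells; 24 h post-dose; uPAR by ELISA; gain or loss of signal fitted bidirectionally vs DMSO baseline.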

[8] = BSK_3C_VCAM1: BioMAP Diversity Plus: 3C Assay for Vascular cell adhesion molecule 1 (VCAM1) Biomarker Activity (AID 2282999); conditions: BioMAP 3C HUVEC, VCAM1 ELISA, cytokine-stimulated; actives raise or lower the signal
Outline: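 Human umbilical vein endothelial cells (3C system), biomarker read by ELISA 24 h after dosing; bidirectional fit against DMSO baseline. Cytotoxicity tracked by SRB total-protein staining in parallel cultures at biomarker time.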

[9] = BSK_4H_Eotaxin3: BioMAP Diversity Plus: 4H Assay for Eotaxin 3 Biomarker Activity (AID 2283000); conditions: primary human endothelial cells (HUVEC); actives raise or lower the signal;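 on outcome: CCL26 protein level quantified by ELISA in parallel with SRB cytotoxicity check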
Outline: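 Eotaxin-3 (CCL26) levels were measured by ELISA in HUVEC primary cultures 24 h post-dosing. Gain or loss of signal was fitted in both directions, with DMSO serving as baseline and negative control.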

[10] = biological target: human Peroxisome Proliferator-activated Receptor alpha (PPARa), PPARA (gene 5465) (UniProt Q07869); test: ATG_PPARa_TRANS: Attagene TRANS-FACTORIAL HepG2 Assay for human Peroxisome Proliferator-activated Receptor alpha (PPARa) (AID 2283001; active means hit-call score of the fitted dose curve at least 0.9, where 1 is the maximum)
Outline: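 Measures transcriptional activity of an exogenous chimeric PPARa-Gal4 protein in transiently transfected HepG2 cells after 24 h dosing. Reporter mRNA quantified via RT-PCR and capillary electrophoresis; DMSO served as negative control.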

[11] = biological target: human Peroxisome Proliferator-activated Receptor delta (PPARd), PPARD (gene 5467) (UniProt Q03181); test: ATG_PPARd_TRANS: Attagene TRANS-FACTORIAL HepG2 Assay for human Peroxisome Proliferator-activated Receptor delta (PPARd) (AID 2283002; active means hit-call score of the fitted dose curve at least 0.9, where 1 is the maximum)
Outline: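 HepG2 cells transiently transfected with GAL4-UAS multiplexed reporter units driven by exogenous chimeric NR-GAL4 proteins; 24 h compound exposure. Reporter mRNA measured by RT-PCR, 6-FAM primer extension, HpaI digestion and capillary electrophoresis; gain of signal fitted relative to DMSO.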

[12] = read-out: Intercellular Adhesion Molecule 1 (ICAM1), ICAM1 (gene 3383); test: BSK_3C_ICAM1: BioMAP Diversity Plus: 3C Assay for Intercellular Adhesion Molecule 1 (ICAM1) Biomarker Activity (AID 2283003); conditions: primary human endothelial cells (HUVEC); actives raise or lower the signal
Outline: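 Human vascular endothelial primary cells, 3C conditions, 24 h treatment. ICAM-1 by ELISA.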

[13] = biological target: Peroxisome proliferator-activated receptor gamma (Homo sapiens) (UniProt P37231); test: ATG_PPARg_TRANS: Attagene TRANS-FACTORIAL HepG2 Assay for human Peroxisome Proliferator-activated Receptor-gamma (PPARg) (AID 2283007; active means hit-call score of the fitted dose curve at least 0.9, where 1 is the maximum)
Outline: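 Chimeric NR-Gal4 transactivation is measured in transiently transfected HepG2 cells by reporter mRNA induction at 24 h. Detection uses RT-PCR with fluorescent labelling and capillary electrophoresis; DMSO defines baseline.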

[14] = biological target: Nuclear receptor subfamily 1 group I member 2 (Homo sapiens) (UniProt O75469); test: ATG_PXR_TRANS: Attagene TRANS-FACTORIAL HepG2 Assay for human Pregnane X Receptor (PXR) (AID 2283008; active means hit-call score of the fitted dose curve at least 0.9, where 1 is the maximum)
Outline: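 Measures mRNA induction of a GAL4-UAS-driven reporter in human HepG2 cells transiently expressing PXR fused to Gal4, following 24 h treatment. DMSO served as negative control and baseline.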

[15] = BSK_3C_TissueFactor: BioMAP Diversity Plus: 3C Assay for Tissue Factor Biomarker Activity (AID 2282997); conditions: BioMAP 3C HUVEC, tissue factor biomarker readout; actives raise or lower the signal
Outline: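 HUVEC were treated 24 h, then surface tissue factor measured by ELISA and fitted bidirectionally against DMSO. Parallel SRB total-protein staining assessed overt cytotoxicity at the same time point.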

[16] = BSK_3C_Proliferation: Cell Proliferation Assessment in the BioMAP Diversity Plus: 3C Assay (AID 2283006); conditions: primary human endothelial cells (HUVEC);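 on AC50: potency may reflect either rise or fall in cell number versus DMSO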
Outline: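 Proliferation of human vascular endothelial primary cells after 48 h dosing, quantified as SRB-stained protein at 560 nm relative to DMSO.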

[17] = biological target: human Retinoic Acid Receptor beta (RARb), RARB (gene 5915) (UniProt P10826); test: ATG_RARb_TRANS: Attagene TRANS-FACTORIAL HepG2 Assay for human Retinoic Acid Receptor beta (AID 2283004; active means hit-call score of the fitted dose curve at least 0.9, where 1 is the maximum)
Outline: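 HepG2 cells were transiently transfected with GAL4-UAS reporter units that report activity of exogenous chimeric NR-Gal4 proteins, then exposed to compound for 24 h. Reporter mRNA was quantified by RT-PCR with capillary electrophoresis fluorescence, as gain of signal over DMSO.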

[18] = biological target: Retinoic acid receptor alpha (Homo sapiens) (UniProt P10276); test: ATG_RARa_TRANS: Attagene TRANS-FACTORIAL HepG2 Assay for human Retinoic Acid Receptor alpha (RARa) (AID 2283005; active means hit-call score of the fitted dose curve at least 0.9, where 1 is the maximum;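 on AC50: potency for increased reporter signal meaning RARa activation over DMSO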)
Outline: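 HepG2 transiently transfected with multiplex GAL4-UAS reporter units including a human RARa–GAL4 chimera; 24 h compound exposure. Reporter mRNA quantified by RT-PCR, 6-FAM labeling and capillary electrophoresis; gain of signal versus DMSO.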

[19] = biological target: human Retinoic Acid Receptor gamma (RARg), RARG (gene 5916) (UniProt P13631); test: ATG_RARg_TRANS: Attagene TRANS-FACTORIAL HepG2 Assay for human Retinoic Acid Receptor gamma (RARg) (AID 2283009; active means hit-call score of the fitted dose curve at least 0.9, where 1 is the maximum)
Outline: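 HepG2, RARg-GAL4 TRANS system, 24 h exposure; reporter mRNA by RT-PCR + CE fluorescence; increase over DMSO.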

Sequence of Retinoic acid receptor alpha (Homo sapiens) (P10276 whole entry, looked up, the tested form may be a part): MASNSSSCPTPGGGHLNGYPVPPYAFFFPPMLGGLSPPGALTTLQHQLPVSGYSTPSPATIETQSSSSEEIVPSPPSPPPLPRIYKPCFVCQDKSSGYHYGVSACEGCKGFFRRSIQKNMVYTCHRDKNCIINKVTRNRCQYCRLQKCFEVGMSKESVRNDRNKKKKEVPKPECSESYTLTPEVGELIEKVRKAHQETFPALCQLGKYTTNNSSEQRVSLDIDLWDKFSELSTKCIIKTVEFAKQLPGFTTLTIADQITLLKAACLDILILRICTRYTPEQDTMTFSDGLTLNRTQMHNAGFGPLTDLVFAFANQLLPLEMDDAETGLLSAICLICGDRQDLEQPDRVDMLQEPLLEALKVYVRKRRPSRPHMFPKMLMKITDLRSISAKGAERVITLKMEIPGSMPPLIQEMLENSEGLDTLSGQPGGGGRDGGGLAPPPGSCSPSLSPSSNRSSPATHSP
Sequence of human Peroxisome Proliferator-activated Receptor delta (PPARd), PPARD (gene 5467) (Q03181 whole entry, looked up, the tested form may be a part): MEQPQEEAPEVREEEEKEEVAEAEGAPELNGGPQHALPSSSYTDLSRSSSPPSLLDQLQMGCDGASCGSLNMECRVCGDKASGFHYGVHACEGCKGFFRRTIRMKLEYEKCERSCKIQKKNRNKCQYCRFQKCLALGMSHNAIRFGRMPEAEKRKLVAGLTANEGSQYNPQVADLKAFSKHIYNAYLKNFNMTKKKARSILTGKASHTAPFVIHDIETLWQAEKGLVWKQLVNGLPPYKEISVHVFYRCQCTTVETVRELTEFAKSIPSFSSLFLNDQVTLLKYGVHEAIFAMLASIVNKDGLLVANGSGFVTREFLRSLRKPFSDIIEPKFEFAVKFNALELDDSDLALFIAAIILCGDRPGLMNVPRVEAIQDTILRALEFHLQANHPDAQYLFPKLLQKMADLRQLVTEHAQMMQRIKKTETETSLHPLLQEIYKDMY
Sequence of human Peroxisome Proliferator-activated Receptor alpha (PPARa), PPARA (gene 5465) (Q07869 whole entry, looked up, the tested form may be a part): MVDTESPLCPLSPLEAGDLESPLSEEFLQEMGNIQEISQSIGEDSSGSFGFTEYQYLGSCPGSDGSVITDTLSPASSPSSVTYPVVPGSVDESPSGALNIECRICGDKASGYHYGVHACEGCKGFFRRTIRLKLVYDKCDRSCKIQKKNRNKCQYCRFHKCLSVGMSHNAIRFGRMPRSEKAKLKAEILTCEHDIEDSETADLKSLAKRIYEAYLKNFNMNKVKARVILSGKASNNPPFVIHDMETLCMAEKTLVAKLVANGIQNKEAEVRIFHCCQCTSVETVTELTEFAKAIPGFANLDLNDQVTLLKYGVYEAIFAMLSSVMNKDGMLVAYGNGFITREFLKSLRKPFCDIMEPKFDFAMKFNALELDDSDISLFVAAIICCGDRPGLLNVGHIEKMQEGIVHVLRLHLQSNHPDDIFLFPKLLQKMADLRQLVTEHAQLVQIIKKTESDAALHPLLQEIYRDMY
Sequence of Nuclear respiratory factor 1 (Homo sapiens) (Q16656 whole entry, looked up): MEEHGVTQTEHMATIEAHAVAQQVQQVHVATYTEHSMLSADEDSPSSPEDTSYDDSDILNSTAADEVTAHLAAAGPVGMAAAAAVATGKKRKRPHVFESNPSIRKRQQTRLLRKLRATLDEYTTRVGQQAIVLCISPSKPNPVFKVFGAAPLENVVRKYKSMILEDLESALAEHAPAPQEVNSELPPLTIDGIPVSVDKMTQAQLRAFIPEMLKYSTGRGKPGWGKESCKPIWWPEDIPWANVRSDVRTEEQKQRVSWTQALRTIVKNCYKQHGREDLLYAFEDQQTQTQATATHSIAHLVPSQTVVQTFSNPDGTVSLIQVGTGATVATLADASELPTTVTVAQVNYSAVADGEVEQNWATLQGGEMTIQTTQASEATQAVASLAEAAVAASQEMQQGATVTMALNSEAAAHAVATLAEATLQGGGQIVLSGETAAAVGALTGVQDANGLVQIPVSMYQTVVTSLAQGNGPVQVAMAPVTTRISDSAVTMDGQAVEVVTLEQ
Sequence of Cellular tumor antigen p53 (Homo sapiens) (P04637 whole entry, looked up): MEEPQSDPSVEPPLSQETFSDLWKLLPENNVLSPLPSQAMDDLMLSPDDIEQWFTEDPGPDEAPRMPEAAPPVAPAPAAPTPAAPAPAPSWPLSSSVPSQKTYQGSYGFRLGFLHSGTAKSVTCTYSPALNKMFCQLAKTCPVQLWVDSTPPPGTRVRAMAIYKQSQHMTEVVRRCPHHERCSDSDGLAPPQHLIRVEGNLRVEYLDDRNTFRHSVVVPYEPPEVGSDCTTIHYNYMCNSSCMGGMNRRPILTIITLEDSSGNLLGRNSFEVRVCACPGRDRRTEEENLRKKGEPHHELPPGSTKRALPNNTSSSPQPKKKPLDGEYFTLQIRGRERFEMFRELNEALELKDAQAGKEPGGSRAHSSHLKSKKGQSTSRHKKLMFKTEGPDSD
Sequence of Nuclear receptor subfamily 1 group I member 2 (Homo sapiens) (O75469 whole entry, looked up, the tested form may be a part): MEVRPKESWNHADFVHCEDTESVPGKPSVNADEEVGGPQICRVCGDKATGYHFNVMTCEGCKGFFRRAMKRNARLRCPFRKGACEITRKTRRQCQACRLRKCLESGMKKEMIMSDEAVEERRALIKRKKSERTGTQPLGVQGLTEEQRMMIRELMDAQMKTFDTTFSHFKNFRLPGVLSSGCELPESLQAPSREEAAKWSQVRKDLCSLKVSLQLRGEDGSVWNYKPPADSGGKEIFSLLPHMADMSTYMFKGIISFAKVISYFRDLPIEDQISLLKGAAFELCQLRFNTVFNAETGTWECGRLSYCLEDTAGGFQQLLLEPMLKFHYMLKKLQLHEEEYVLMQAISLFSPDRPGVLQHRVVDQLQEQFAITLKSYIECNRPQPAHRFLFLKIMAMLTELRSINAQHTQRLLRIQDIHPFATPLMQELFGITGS
Sequence of Myc proto-oncogene protein (Homo sapiens) (P01106 whole entry, looked up): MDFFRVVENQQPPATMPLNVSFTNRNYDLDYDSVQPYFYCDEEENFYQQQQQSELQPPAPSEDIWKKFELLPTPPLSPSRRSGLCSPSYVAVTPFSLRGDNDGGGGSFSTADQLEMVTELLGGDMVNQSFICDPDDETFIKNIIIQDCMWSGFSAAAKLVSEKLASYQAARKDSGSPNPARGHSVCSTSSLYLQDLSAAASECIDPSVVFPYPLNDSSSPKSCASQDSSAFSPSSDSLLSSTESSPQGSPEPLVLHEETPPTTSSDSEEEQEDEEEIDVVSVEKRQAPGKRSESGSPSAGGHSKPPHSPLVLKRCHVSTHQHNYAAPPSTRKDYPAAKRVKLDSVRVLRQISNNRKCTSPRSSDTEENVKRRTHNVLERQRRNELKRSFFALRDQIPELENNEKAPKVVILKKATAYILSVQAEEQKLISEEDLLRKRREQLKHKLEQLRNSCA
Sequence of Peroxisome proliferator-activated receptor gamma (Homo sapiens) (P37231 whole entry, looked up, the tested form may be a part): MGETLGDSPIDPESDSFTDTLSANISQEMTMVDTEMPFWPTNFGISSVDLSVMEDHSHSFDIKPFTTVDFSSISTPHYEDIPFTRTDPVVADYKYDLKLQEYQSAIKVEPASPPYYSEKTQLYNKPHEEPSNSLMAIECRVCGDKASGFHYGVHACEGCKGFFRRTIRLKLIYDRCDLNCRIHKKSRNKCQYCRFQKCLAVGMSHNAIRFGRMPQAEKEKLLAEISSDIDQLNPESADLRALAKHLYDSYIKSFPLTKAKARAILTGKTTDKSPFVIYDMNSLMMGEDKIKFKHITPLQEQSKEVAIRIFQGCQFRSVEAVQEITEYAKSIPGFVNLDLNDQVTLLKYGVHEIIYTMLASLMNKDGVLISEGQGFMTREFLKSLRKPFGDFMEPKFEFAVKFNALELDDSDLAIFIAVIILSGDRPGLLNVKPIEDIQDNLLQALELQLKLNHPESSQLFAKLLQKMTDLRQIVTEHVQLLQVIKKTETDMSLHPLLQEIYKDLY
Sequence of human Retinoic Acid Receptor gamma (RARg), RARG (gene 5916) (P13631 whole entry, looked up, the tested form may be a part): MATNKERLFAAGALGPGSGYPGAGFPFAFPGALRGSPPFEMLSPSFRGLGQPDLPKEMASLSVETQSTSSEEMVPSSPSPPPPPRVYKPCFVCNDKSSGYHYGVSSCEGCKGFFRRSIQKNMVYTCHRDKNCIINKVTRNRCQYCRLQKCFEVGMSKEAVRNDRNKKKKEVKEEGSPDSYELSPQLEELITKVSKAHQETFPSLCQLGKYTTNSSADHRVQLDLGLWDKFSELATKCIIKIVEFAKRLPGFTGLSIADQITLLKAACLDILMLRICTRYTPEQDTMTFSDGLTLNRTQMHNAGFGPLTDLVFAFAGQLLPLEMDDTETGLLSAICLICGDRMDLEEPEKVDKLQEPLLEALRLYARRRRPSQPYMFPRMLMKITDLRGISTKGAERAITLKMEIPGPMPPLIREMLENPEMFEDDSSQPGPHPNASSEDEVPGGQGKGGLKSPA
Sequence of human Retinoic Acid Receptor beta (RARb), RARB (gene 5915) (P10826 whole entry, looked up, the tested form may be a part): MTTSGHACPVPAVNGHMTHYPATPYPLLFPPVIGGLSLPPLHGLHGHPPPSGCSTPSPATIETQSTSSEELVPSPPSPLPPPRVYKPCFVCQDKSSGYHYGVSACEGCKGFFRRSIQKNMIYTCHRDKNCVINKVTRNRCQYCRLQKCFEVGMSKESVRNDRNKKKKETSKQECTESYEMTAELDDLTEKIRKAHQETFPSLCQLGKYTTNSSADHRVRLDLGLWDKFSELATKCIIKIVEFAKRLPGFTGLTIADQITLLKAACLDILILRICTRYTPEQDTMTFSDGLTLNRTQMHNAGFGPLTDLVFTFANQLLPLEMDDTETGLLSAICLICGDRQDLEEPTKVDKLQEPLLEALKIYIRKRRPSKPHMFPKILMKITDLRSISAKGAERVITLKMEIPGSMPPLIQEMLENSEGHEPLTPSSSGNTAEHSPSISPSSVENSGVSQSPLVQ

With CNC(=O)Oc1cccc2c1OC(C)(C)O2 the outcome [1] was “inactive”, the outcome [2] was “inactive” and the outcome [3] was “inactive”. For the same molecule, the AC50 [4] was 37 µM (active), the AC50 [5] was 38.5 µM (active) and the AC50 [6] was 6.08 µM (active). The outcome [7] was “inactive”, the AC50 [8] was 28.5 µM (active) and the AC50 [9] was 20 µM (active). The outcome [10] was “inactive”, the outcome [11] was “inactive” and the outcome [12] was “inactive”. For the same molecule, the outcome [13] was “inactive” and the outcome [14] was “inactive”.
In the case of COc1ccc(C(=CC(=O)N2CCOCC2)c2ccc(Cl)cc2)cc1OC, the outcome [1] is reported as “inactive”, the outcome [2] is reported as “inactive” and the outcome [3] is reported as “inactive”. The AC50 [4] was 8.76 µM (active), the AC50 [5] was 13.8 µM (active) and the outcome [6] was “inactive”. For the same molecule, the outcome [15] was “inactive”, the AC50 [7] was 12.7 µM (active) and the outcome [8] was “inactive”. The outcome [9] was “inactive”, the outcome [10] was “inactive” and the outcome [11] was “inactive”. The outcome [12] was “inactive”, the outcome [13] was “inactive” and the outcome [14] was “inactive”.
For COP(=O)(OC)SCn1c(=O)oc2cc(Cl)cnc21, the outcome [1] was “inactive”, the outcome [2] was “inactive” and the outcome [3] was “inactive”. The AC50 [4] was 8.25 µM (active), the outcome [5] was “inactive” and the outcome [6] was “inactive”. The outcome [7] was “inactive”, the outcome [8] was “inactive” and the AC50 [9] was 36.9 µM (active). The outcome [10] was “inactive”, the outcome [12] was “inactive” and the outcome [16] was “inactive”. For the same molecule, the outcome [14] was “inactive”.
For COP(=O)(NC(C)=O)SC (stereo unspecified), the outcome [1] was “inactive”, the outcome [2] was “inactive” and the outcome [4] was “inactive”. For the same molecule, the outcome [5] was “inactive”, the outcome [6] was “inactive” and the outcome [7] was “inactive”. For the same molecule, the outcome [8] was “inactive”, the outcome [9] was “inactive” and the outcome [12] was “inactive”. The outcome [16] was “inactive”.
For COP(=O)(OC)C(O)C(Cl)(Cl)Cl (stereo unspecified), the outcome [1] was “inactive”, the outcome [2] was “inactive” and the outcome [3] was “inactive”. For the same molecule, the AC50 [4] was 29.9 µM (active), the AC50 [5] was 50 µM (active) and the AC50 [6] was 9.92 µM (active). For the same molecule, the outcome [7] was “inactive”, the outcome [8] was “inactive” and the outcome [9] was “inactive”. For the same molecule, the outcome [10] was “inactive”, the outcome [11] was “inactive” and the outcome [12] was “inactive”. For the same molecule, the outcome [17] was “inactive”, the AC50 [18] was 78.9 µM (active) and the outcome [14] was “inactive”. The outcome [19] was “inactive”.
For CC(C)[C@H](C(=O)O[C@H](C#N)c1cccc(Oc2ccccc2)c1)c1ccc(Cl)cc1, the outcome [1] was “inactive”, the outcome [2] was “inactive” and the outcome [3] was “inactive”. The AC50 [4] was 0.938 µM (active), the outcome [5] was “inactive” and the outcome [6] was “inactive”. The outcome [15] was “inactive”, the outcome [7] was “inactive” and the outcome [8] was “inactive”. The outcome [9] was “inactive”, the outcome [11] was “inactive” and the outcome [12] was “inactive”. The AC50 [16] was 6.57 µM (active) and the AC50 [14] was 5 µM (active).
In the case of C#CC(C)(C)NC(=O)c1cc(Cl)cc(Cl)c1, the outcome [1] is reported as “inactive”, the outcome [2] is reported as “inactive” and the outcome [3] is reported as “inactive”. For the same molecule, the AC50 [4] was 22 µM (active), the AC50 [5] was 30.6 µM (active) and the outcome [6] was “inactive”. The outcome [15] was “inactive”, the outcome [7] was “inactive” and the outcome [8] was “inactive”. For the same molecule, the outcome [9] was “inactive”, the outcome [12] was “inactive” and the outcome [18] was “inactive”. The AC50 [14] was 30.9 µM (active).
For CC(=NC#N)N(C)Cc1ccc(Cl)nc1, the outcome [1] was “inactive”, the outcome [2] was “inactive” and the outcome [3] was “inactive”. The outcome [4] was “inactive”, the outcome [5] was “inactive” and the outcome [6] was “inactive”. The outcome [15] was “inactive”, the outcome [7] was “inactive” and the outcome [8] was “inactive”. The outcome [9] was “inactive”, the outcome [10] was “inactive” and the outcome [12] was “inactive”. For the same molecule, the outcome [18] was “inactive”, the outcome [16] was “inactive” and the outcome [14] was “inactive”. For the same molecule, the outcome [19] was “inactive”.
